The structures appear in SMILES notation.
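Further: KINOMEscan kinase panel screen.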

For the first test, the system named is INSR. Conditions: concentration: 1 μM, replicates: in singlicate; n = 1.
Take `COc1ccc(-c2cc3c(C)nc(N)nc3n([C@H]3CC[C@H](O)CC3)c2=O)cn1`: the “%Inh” value is given as 0%.

On to `CCC(=O)c1c(-c2ccccc2)c2cc(Cl)ccc2c(=O)n1Cc1ccc(C(=O)O)cc1`, for which the “%Inh” value is 0%.

In the case of `O=C(NCc1cccs1)c1cc(C(=O)c2c(Cl)cccc2Cl)c[nH]1` [GW823670], the “%Inh” value is listed as 0%.

Consider `COc1cccc(C2=C(N(C)c3ccccc3)C(=O)NC2=O)c1` [SB-334865], for which the “%Inh” value is on record as 0%.

Consider `CC(C)(C)c1ccc(C(=O)Nc2cn3cc(-c4ccccc4)ccc3n2)cc1`, for which the “%Inh” value came to 0%.

Regarding `CCC(=O)c1c(-c2ccccc2)c2cc(Cl)ccc2c(=O)n1Cc1cc(S(C)(=O)=O)n(CC(F)F)n1`, the “%Inh” value is listed as 0%.

For `CCC(=O)c1c(-c2ccccc2)c2cc(Cl)ccc2c(=O)n1Cc1cc(S(C)(=O)=O)n(CCC(C)(C)O)n1`, the “%Inh” value stood at 13%.

Regarding `COc1cc2nccc(Nc3ccc(OCc4ccc(NC(C)=O)cc4)cc3)c2cc1OC.Cl` [GW440135], the “%Inh” value is on record as 0%.

As to `COc1cc2nccc(Nc3cccc(Oc4ccccc4)c3)c2cc1OC.Cl` [GW284543], the “%Inh” value was 4%.

Take `Cl.c1ccc(Cn2cnc3cc(Nc4ncnc5ccccc45)ccc32)cc1` [GW272142]: the “%Inh” value was 0%.

As to `O=C(NCCNc1ccnc(Nc2ccc(F)cc2)n1)Nc1ccc2c(c1)OCO2` [GSK1379882], the “%Inh” value is given as 7%.

For `Nc1ncnc2c1ncn2-c1ccc(Cl)cc1` [AH2635], the “%Inh” value is reported as 0%.

In the case of `COc1cc(Nc2nccc(N3CCC(NC(=O)C(C)c4ccc(Cl)cc4)C3)n2)cc(OC)c1OC` (stereo not drawn) [GSK1379757], the “%Inh” value is recorded as 0%.

`Cc1c(Cn2c(C)nn3c(=O)cc(N4CCO[C@H](C)C4)nc23)cccc1C(F)(F)F` [GSK2373690]: the “%Inh” value is given as 0%.

`CCc1nc(-c2cccc(C)c2)c(-c2ccncc2)s1`: the “%Inh” value is reported as 0%.

Regarding `Cc1nnc(-c2ccc(C)c(-c3ccc(C(=O)O)cc3)c2)o1` [GW608005], the “%Inh” value is 0%.

Take `CCC(=O)c1c(-c2ccccc2)c2cc(Cl)ccc2c(=O)n1Cc1cc(C(=O)NC2CC2)n(C)n1`: the “%Inh” value was found to be 0%.

Consider `Nc1nc(-c2ccccc2F)c(-c2ccnc3ccccc23)s1` [GW560459], for which the “%Inh” value turned out to be 94.4%.

Turning to `Cc1nnc(-c2ccc3ncn(-c4ccc(S(C)=O)cc4)c3c2)o1` (stereo not drawn), the “%Inh” value was 0%.

In the case of `CCS(=O)(=O)c1ccc(OC)c(Nc2ncc(-c3ccc(F)cc3)o2)c1.Cl` [GW591947], the “%Inh” value turned out to be 0%.

Turning to `CCS(=O)c1ccc(-c2coc3ccc(-c4nnc(C)o4)cc23)cc1` (stereo not drawn), the “%Inh” value stood at 1%.

Take `Nc1n[nH]c2nnc(-c3ccccc3)c(-c3ccccc3)c12` [GW554060]: the “%Inh” value turned out to be 3%.

As to `O=C(Nc1n[nH]c2nc(-c3ccccc3)c(Cl)cc12)C1CC1` [SB-734909], the “%Inh” value was 31%.

Turning to `COC(=O)c1c(-c2ccccc2)c2cc(Br)ccc2c(=O)n1Cc1ccc(S(C)(=O)=O)cc1`, the “%Inh” value worked out at 13%.

In the case of `Cc1ccc(Oc2ccc(Nc3ncnc4cc[nH]c34)cc2C)cn1`, the “%Inh” value stood at 11%.

On to `O=C(Nc1n[nH]c2nc(-c3ccccc3)c(Br)cc12)C1CC1` [SB-708998], for which the “%Inh” value is 7%.

`CN(C)c1cc(-c2ccc3c(N)n[nH]c3c2)nc(N)n1` [GSK2219329]: the “%Inh” value worked out at 0%.

Turning to `COc1ccc(-n2cnc3c(N)ncnc32)cc1` [SKF-97236], the “%Inh” value turned out to be 52%.

With `CCCC(=O)Nc1n[nH]c2ncc(-c3cccc4ccccc34)cc12` [SB-642057], the “%Inh” value worked out at 18%.

As to `FC(F)(F)c1ccc(-c2ncn(CCCN3CCOCC3)c2-c2ccncc2)cc1` [SB-217780], the “%Inh” value stood at 0%.

`Cn1c(=O)c(F)c(Nc2ccc(I)cc2F)c2c(=O)n(OC[C@H](O)CO)cnc21`: the “%Inh” value is recorded as 5%.

Turning to `COc1ccc(Nc2nccc(N3CCC(NS(=O)(=O)c4ccc(NC(C)=O)cc4)C3)n2)cc1` (stereo not drawn) [GSK1379729], the “%Inh” value was 4%.

Turning to `Cl.NS(=O)(=O)c1cccc(Nc2cc(-c3ccc(F)cc3)n[nH]2)c1` [GW824645], the “%Inh” value stood at 5%.

As to `OCCCNc1nccc(-c2c(-c3cccc(C(F)(F)F)c3)nn3cc(C(F)(F)F)ccc23)n1` [GW630813], the “%Inh” value is recorded as 0%.

Turning to `CCc1ccc(-c2ccc3c(c2)-c2nn(C)cc2S(=O)(=O)N3C)cc1`, the “%Inh” value is on record as 0%.

In the case of `COc1ccc(-c2coc3ccc(-c4nnc(SCc5cccc(C#N)c5)o4)cc23)cc1`, the “%Inh” value is 20%.

In another test the test system is IRAK1. Conditions: concentration: 1 μM, replicates: in singlicate; n = 1.
Turning to `COc1ccc(-c2cc3c(C)nc(N)nc3n([C@H]3CC[C@H](O)CC3)c2=O)cn1`, the “%Inh” value came to 0%.

Take `CCC(=O)c1c(-c2ccccc2)c2cc(Cl)ccc2c(=O)n1Cc1ccc(C(=O)O)cc1`: the “%Inh” value was 0%.

`O=C(NCc1cccs1)c1cc(C(=O)c2c(Cl)cccc2Cl)c[nH]1` [GW823670]: the “%Inh” value stood at 0%.

Regarding `COc1cccc(C2=C(N(C)c3ccccc3)C(=O)NC2=O)c1` [SB-334865], the “%Inh” value is recorded as 42%.

As for `CC(C)(C)c1ccc(C(=O)Nc2cn3cc(-c4ccccc4)ccc3n2)cc1`, the “%Inh” value stood at 17%.

For the compound `CCC(=O)c1c(-c2ccccc2)c2cc(Cl)ccc2c(=O)n1Cc1cc(S(C)(=O)=O)n(CC(F)F)n1`, the “%Inh” value amounted to 26%.

As for `CCC(=O)c1c(-c2ccccc2)c2cc(Cl)ccc2c(=O)n1Cc1cc(S(C)(=O)=O)n(CCC(C)(C)O)n1`, the “%Inh” value is recorded as 2%.

As for `COc1cc2nccc(Nc3ccc(OCc4ccc(NC(C)=O)cc4)cc3)c2cc1OC.Cl` [GW440135], the “%Inh” value worked out at 28%.

Take `COc1cc2nccc(Nc3cccc(Oc4ccccc4)c3)c2cc1OC.Cl` [GW284543]: the “%Inh” value is listed as 0%.

On to `Cl.c1ccc(Cn2cnc3cc(Nc4ncnc5ccccc45)ccc32)cc1` [GW272142], for which the “%Inh” value turned out to be 26%.

Turning to `O=C(NCCNc1ccnc(Nc2ccc(F)cc2)n1)Nc1ccc2c(c1)OCO2` [GSK1379882], the “%Inh” value came out at 16%.

For the compound `Nc1ncnc2c1ncn2-c1ccc(Cl)cc1` [AH2635], the “%Inh” value worked out at 17%.

With `COc1cc(Nc2nccc(N3CCC(NC(=O)C(C)c4ccc(Cl)cc4)C3)n2)cc(OC)c1OC` (stereo not drawn) [GSK1379757], the “%Inh” value is reported as 41%.

For the compound `Cc1c(Cn2c(C)nn3c(=O)cc(N4CCO[C@H](C)C4)nc23)cccc1C(F)(F)F` [GSK2373690], the “%Inh” value was 23%.

In the case of `CCc1nc(-c2cccc(C)c2)c(-c2ccncc2)s1`, the “%Inh” value is on record as 0%.

As for `Cc1nnc(-c2ccc(C)c(-c3ccc(C(=O)O)cc3)c2)o1` [GW608005], the “%Inh” value was determined as 0%.

For `CCC(=O)c1c(-c2ccccc2)c2cc(Cl)ccc2c(=O)n1Cc1cc(C(=O)NC2CC2)n(C)n1`, the “%Inh” value came out at 21%.

In the case of `Nc1nc(-c2ccccc2F)c(-c2ccnc3ccccc23)s1` [GW560459], the “%Inh” value amounted to 30%.

With `Cc1nnc(-c2ccc3ncn(-c4ccc(S(C)=O)cc4)c3c2)o1` (stereo not drawn), the “%Inh” value was 0%.

As for `CCS(=O)(=O)c1ccc(OC)c(Nc2ncc(-c3ccc(F)cc3)o2)c1.Cl` [GW591947], the “%Inh” value is given as 0%.

Regarding `CCS(=O)c1ccc(-c2coc3ccc(-c4nnc(C)o4)cc23)cc1` (stereo not drawn), the “%Inh” value came to 6%.

As for `Nc1n[nH]c2nnc(-c3ccccc3)c(-c3ccccc3)c12` [GW554060], the “%Inh” value is on record as 12%.

Take `O=C(Nc1n[nH]c2nc(-c3ccccc3)c(Cl)cc12)C1CC1` [SB-734909]: the “%Inh” value turned out to be 26%.

Take `COC(=O)c1c(-c2ccccc2)c2cc(Br)ccc2c(=O)n1Cc1ccc(S(C)(=O)=O)cc1`: the “%Inh” value is listed as 19%.

As for `Cc1ccc(Oc2ccc(Nc3ncnc4cc[nH]c34)cc2C)cn1`, the “%Inh” value is 6%.

Regarding `O=C(Nc1n[nH]c2nc(-c3ccccc3)c(Br)cc12)C1CC1` [SB-708998], the “%Inh” value is 0%.

For `CN(C)c1cc(-c2ccc3c(N)n[nH]c3c2)nc(N)n1` [GSK2219329], the “%Inh” value worked out at 0%.

Consider `COc1ccc(-n2cnc3c(N)ncnc32)cc1` [SKF-97236], for which the “%Inh” value is listed as 0%.

As to `CCCC(=O)Nc1n[nH]c2ncc(-c3cccc4ccccc34)cc12` [SB-642057], the “%Inh” value was determined as 77%.

Regarding `FC(F)(F)c1ccc(-c2ncn(CCCN3CCOCC3)c2-c2ccncc2)cc1` [SB-217780], the “%Inh” value is listed as 0%.

For the compound `Cn1c(=O)c(F)c(Nc2ccc(I)cc2F)c2c(=O)n(OC[C@H](O)CO)cnc21`, the “%Inh” value amounted to 0%.

Turning to `COc1ccc(Nc2nccc(N3CCC(NS(=O)(=O)c4ccc(NC(C)=O)cc4)C3)n2)cc1` (stereo not drawn) [GSK1379729], the “%Inh” value stood at 0%.

In the case of `Cl.NS(=O)(=O)c1cccc(Nc2cc(-c3ccc(F)cc3)n[nH]2)c1` [GW824645], the “%Inh” value amounted to 0%.

Regarding `OCCCNc1nccc(-c2c(-c3cccc(C(F)(F)F)c3)nn3cc(C(F)(F)F)ccc23)n1` [GW630813], the “%Inh” value turned out to be 29%.

Consider `CCc1ccc(-c2ccc3c(c2)-c2nn(C)cc2S(=O)(=O)N3C)cc1`, for which the “%Inh” value stood at 0%.

As to `COc1ccc(-c2coc3ccc(-c4nnc(SCc5cccc(C#N)c5)o4)cc23)cc1`, the “%Inh” value is listed as 0%.

The values are drawn from PMC5540273 (PLoS ONE, 2017).
